The whole screen tested about 67,000 compounds, of which fewer than 10 were called active. Calls follow the shape of the dose curve; as a rule, active = well fitted activation curve with a large enough effect (not every such curve was filed as active); inconclusive = small, poorly fitted or top-dose-only effect, or another doubt; inactive = no such curve, though single readings can be large or run the other way. Only a sample is shown.
Experiment: Ubiquitin-GFP Assay
Conditions: Ubiquitin-GFP reporter cells, proteasome inhibition, GFP fluorescence, untreated = 0%, 10 µM MG-132 = 100%; series mostly up to 45.9 µM
How it was run: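 U2OS Ub(G76V)-GFP reporter; O/N plating, 0.5% FBS; cpd 46 uM–2.9 nM, 4 h, 37 °C; GFP+ cell count, 488/515 nm; norm. to basal vs 10 uM MG-132; CRC fit.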

Activation (GFP accumulation), inactive:
COc1ccc(CCNC(=O)CSc2nc(C)nc3c2oc2ccccc23)cc1OC
Cc1nnc(SCC(=O)NCc2ccccc2)s1
COc1ccc2nccc(C(=O)O)c2c1
COC(=O)c1cc(NC(=O)CN2CCC(C(N)=O)(N3CCCCC3)CC2)cc(C(=O)OC)c1
COc1ccc(N(Cc2cc3cc(OC)ccc3[nH]c2=O)S(C)(=O)=O)cc1
O=C(CN1CCOCC1)N1CCCc2c1c(=O)oc1ccc(OCc3ccccc3)cc21
O=C(O)/C(=C/c1c(C(=O)O)[nH]c2cc(Cl)cc(Cl)c12)c1ccccc1
CCCn1c(-c2ccc(F)cc2)nc2c(NC3CCN(Cc4ccccc4)C3)nc(C)nc21 (centres undefined)
COc1ccc(N(CC(=O)NC(C)(C)C)C(=O)c2ccco2)cc1
CCOC(=O)c1cnc2sccn2c1=O
COC(=O)Cn1c(=NC(=O)CSCC(=O)Nc2cc(C)on2)sc2ccccc21
Cc1ccc(C)c2[nH]c(=O)c(CCNC(=O)CC(C)C)cc12
COc1cccc(Cn2c(=O)c(C)nc3cnc(Oc4ccccc4)nc32)c1
O=c1c(-c2ccc(F)cc2)nc2cnc(N3CCNCC3)nc2n1Cc1cccs1
Cc1ccc(SCc2cc(=O)[nH]c(N3CCCCC3)n2)cc1
CC(=O)Oc1ccc(C(=O)Nc2nccs2)cc1
CCn1c(=O)cc(SCC(=O)NCc2ccc3c(c2)OCO3)c2ccccc21
Oc1cc2c(cc1O)CN(C(=S)NCCc1ccc(Cl)cc1)CCC2
Cc1ccc(-c2c3c(=O)n(C)c(=O)n(C)c3cn2-c2ccccc2O)cc1
CCCCn1nnnc1NCc1cc(OC)c(OC)c(OC)c1
CC(N)=NCc1cccc(CN)c1
CN1C(=O)C[C@H](c2ccccc2)C1=O
Nc1nc2c(ncn2[C@H]2CC[C@@H](CO)O2)c(=O)n1C(=O)c1ccccc1 -2.15% [at 9.17 µM]
Cc1ccc(-n2ncc3c2ncn2nc(-c4ccco4)nc32)c(C)c1
CCCCC(=O)Nc1cc(C)c2c(=O)oc3ccccc3c2n1
Cc1ccc(NC(=O)NCC(c2cccnc2)N2CCOCC2)cc1 (centres undefined)
COc1cc(C2C(C#N)=C(C)NC3=C2C(=O)CC(C)(C)C3)ccc1O (centres undefined)
COc1ccc(N2C(=O)c3cccc4cccc(c34)C2=O)nn1
O=C(Nc1nsc(-c2ccccc2)n1)c1ccncc1
C[N+](C)(C)CCCCCNCC12CC3CC(CC(C3)C1)C2
CN(C)c1ccnc2sc3c(=O)n(Cc4ccccc4)cnc3c12
O=C(O)CN(Cc1ccco1)S(=O)(=O)c1ccccc1
CCOCCCNS(=O)(=O)Cc1ccccc1
O=C(O)[C@H](CCc1ccccn1)c1ccccc1 -6.91% [at 9.17 µM]

Reference: PubChem BioAssay AID526 (National Center for Advancing Translational Sciences (NCATS), 2006)
